# Measured values published in paper PMC11062922 (Nature Chemical Biology, 2023).
# Read-outs that look alike come from different tables or passages of the source.
# Tests used:
# Design in all cases: species or system human, MV4-11 + K-562 + COLO205 + SK-N-BE2 + OVCAR-8
# [1] = tested on: PKN2; conditions: read-out: apparent Kd, n = 1
# [2] = tested on: RPS6KB1; conditions: read-out: apparent Kd, n = 1
# [3] = tested on: ACVR1B; conditions: read-out: apparent Kd, n = 1
# [4] = tested on: BUB1; conditions: read-out: apparent Kd, n = 1
# [5] = tested on: CIT; conditions: read-out: apparent Kd, n = 1
# [6] = tested on: MAPK14; conditions: read-out: apparent Kd, n = 1
# [7] = tested on: ABL2; conditions: read-out: apparent Kd, n = 1
# [8] = tested on: AURKB; conditions: read-out: apparent Kd, n = 1
# [9] = tested on: BTK; conditions: read-out: apparent Kd; compound concentrations: 100 nM and 1000 nM (sheet 'Samples'), CATDS: 2.6199359146872301E-2; n = 1
# [10] = tested on: EPHB1; conditions: read-out: apparent Kd, n = 1
# [11] = tested on: LCK; conditions: read-out: apparent Kd, n = 1
# [12] = tested on: PAK6; conditions: read-out: apparent Kd, n = 1
# [13] = tested on: RPS6KA3; conditions: read-out: apparent Kd, compound concentrations: 100 nM and 1000 nM (sheet 'Samples'), n = 1
# [14] = tested on: TTK; conditions: read-out: apparent Kd, n = 1
# [15] = tested on: MARK2; conditions: read-out: apparent Kd, n = 1
# [16] = tested on: NUAK2; conditions: read-out: apparent Kd, n = 1
# [17] = tested on: PRKCA; conditions: read-out: apparent Kd, n = 1
# [18] = tested on: IRAK3; conditions: read-out: apparent Kd, n = 1
# [19] = tested on: MAP3K11; conditions: read-out: apparent Kd, n = 1
# [20] = tested on: PIK3CD; conditions: read-out: apparent Kd, n = 1
# [21] = compound concentrations:100 nM and 1000 nM (sheet 'Samples')
smiles,measurement,setting,value
CCn1c(-c2nonc2N)nc2c(C#CCN)ncc(OCCCN)c21.O=C(O)C(F)(F)F [GSK561866B],potency estimated from few doses,"[1]; compound concentrations: 100 nM and 1000 nM (sheet 'Samples'), CATDS: 7.8850535448236003E-2",1510 nM
same,potency estimated from few doses,"[2]; compound concentrations: 100 nM and 1000 nM (sheet 'Samples'), CATDS: 9.0745453411211097E-2",699 nM
CCn1c(-c2nonc2N)nc2c(-c3ccccc3)ncc(OCCCN)c21.CCn1c(-c2nonc2N)nc2c(-c3ccccc3)ncc(OCCCN)c21.O=C(O)C(F)(F)F.O=C(O)C(F)(F)F [GSK260205A],potency estimated from few doses,"[3]; compound concentrations: 100 nM and 1000 nM (sheet 'Samples'), CATDS: 3.5352360337843801E-2",755 nM
same,potency estimated from few doses,"[4]; compound concentrations: 100 nM and 1000 nM (sheet 'Samples'), CATDS: 0.117322615111941",59 nM
same,potency estimated from few doses,"[5]; compound concentrations: 100 nM and 1000 nM (sheet 'Samples'), CATDS: 2.8413357389646399E-2",1630 nM
same,potency estimated from few doses,"[6]; compound concentrations: 100 nM and 1000 nM (sheet 'Samples'), CATDS: 4.1756268177550598E-2",478 nM
Clc1cc(Cl)cc(Nc2ccnc(Nc3cc(Cl)cc(Cl)c3)n2)c1 [GSK175726A],potency estimated from few doses,"[7]; compound concentrations: 100 nM and 1000 nM (sheet 'Samples'), CATDS: 0.155143101703651",7.68 nM
same,potency estimated from few doses,"[8]; compound concentrations: 100 nM and 1000 nM (sheet 'Samples'), CATDS: 1.17744273258488E-2",461 nM
same,potency estimated from few doses,[9],82.1 nM
same,potency estimated from few doses,"[10]; compound concentrations: 100 nM and 1000 nM (sheet 'Samples'), CATDS: 3.1891027827673897E-2",60 nM
same,potency estimated from few doses,"[11]; compound concentrations: 100 nM and 1000 nM (sheet 'Samples'), CATDS: 2.0638344047220501E-2",125 nM
same,potency estimated from few doses,"[12]; compound concentrations: 100 nM and 1000 nM (sheet 'Samples'), CATDS: 9.3443297736164402E-3",1060 nM
same,potency estimated from few doses,[13]; CATDS: 8.5170276758985107E-3,1660 nM
Nc1nc(Nc2ccccc2)cc(-c2ccc3c(N)n[nH]c3c2)n1 [GSK2225749A],potency estimated from few doses,[3]; [21],293 nM
same,potency estimated from few doses,[4]; [21],1900 nM
CN(C)CCNC(=O)Nc1ccc(N(C)c2ccnc(Nc3ccc(CS(C)(=O)=O)cc3)n2)cc1.Cl [GW830900A],potency estimated from few doses,[8]; [21],387 nM
same,potency estimated from few doses,[14]; [21],2150 nM
O=C(O)C(F)(F)F.O=c1[nH]ccc2nc(N[C@@H]3CCNC3)nc(Nc3ccc4c(c3)S(=O)(=O)CC4)c12 [GSK2181306A],potency estimated from few doses,"[8]; compound concentrations: 100 nM and 1000 nM (sheet 'Samples'), CATDS: 8.4552521896549809E-3",1530 nM
same,potency estimated from few doses,"[15]; compound concentrations: 100 nM and 1000 nM (sheet 'Samples'), CATDS: 1.1093040316995199E-2",635 nM
same,potency estimated from few doses,"[16]; compound concentrations: 100 nM and 1000 nM (sheet 'Samples'), CATDS: 1.3760463216936501E-2",376 nM
same,potency estimated from few doses,"[12]; compound concentrations: 100 nM and 1000 nM (sheet 'Samples'), CATDS: 8.7541295114789697E-3",1330 nM
same,potency estimated from few doses,"[17]; compound concentrations: 100 nM and 1000 nM (sheet 'Samples'), CATDS: 1.32180266874378E-2",412 nM
same,potency estimated from few doses,[13]; CATDS: 9.3639610273777898E-3,1050 nM
Cc1cccc(Nc2nc(N[C@H]3CCNC3)ncc2C(N)=O)c1.Cl [GSK2197149A],potency estimated from few doses,[18]; [21],1280 nM
same,potency estimated from few doses,[19]; [21],1330 nM
same,potency estimated from few doses,[20]; [21],10.5 nM
same,potency estimated from few doses,[17]; [21],437 nM
CC(C)Oc1ccc2c(-c3ccnc(Nc4ccc(N5CCN(C)CC5)cc4)n3)cnn2n1 [GW696155X],potency estimated from few doses,[4]; [21],853 nM
same,potency estimated from few doses,[18]; [21],464 nM
same,potency estimated from few doses,[16]; [21],600 nM
CS(=O)(=O)CCn1c(=O)c(Oc2ccc(F)cc2F)cc2cnc(NC3CCOCC3)nc21 [RO5027956-000],potency estimated from few doses,[4]; [21],1490 nM
same,potency estimated from few doses,[10]; [21],892 nM
same,potency estimated from few doses,[11]; [21],1160 nM
same,potency estimated from few doses,[19]; [21],1930 nM
same,potency estimated from few doses,[6]; [21],17.9 nM
Cc1ccccc1-n1ncc(C(=O)c2ccccc2)c1N [RO1151248-000],potency estimated from few doses,"[7]; compound concentrations: 100 nM and 1000 nM (sheet 'Samples'), CATDS: 2.8713823072650399E-2",630 nM
same,potency estimated from few doses,"[20]; compound concentrations: 100 nM and 1000 nM (sheet 'Samples'), CATDS: 6.44780865676087E-2",184 nM
CCn1c(-c2cccnc2O)nc2cnccc21 [SB-736715],potency estimated from few doses,"[3]; compound concentrations: 100 nM and 1000 nM (sheet 'Samples'), CATDS: 1.8200726561527599E-2",889 nM
same,potency estimated from few doses,"[18]; compound concentrations: 100 nM and 1000 nM (sheet 'Samples'), CATDS: 1.50971530533868E-2",1280 nM
same,potency estimated from few doses,"[20]; compound concentrations: 100 nM and 1000 nM (sheet 'Samples'), CATDS: 9.8292238183885799E-2",84.5 nM
same,potency estimated from few doses,"[14]; compound concentrations: 100 nM and 1000 nM (sheet 'Samples'), CATDS: 1.5814183064690599E-2",1160 nM
Cc1n[nH]c2cc(Nc3ccnc(Nc4cccc(CN5CCOCC5)c4)n3)ccc12 [GW682569X],potency estimated from few doses,"[18]; compound concentrations: 100 nM and 1000 nM (sheet 'Samples'), CATDS: 0.17881857649065999",348 nM
same,potency estimated from few doses,"[20]; compound concentrations: 100 nM and 1000 nM (sheet 'Samples'), CATDS: 0.35370860335397603",121 nM
COc1cc[nH]c1/C=C1\C(=O)Nc2ccc(F)c(C#CC3(O)CCNCC3)c21.Cl [RO0282986-001],potency estimated from few doses,"[15]; compound concentrations: 100 nM and 1000 nM (sheet 'Samples'), CATDS: 1.32977550051059E-2",536 nM
same,potency estimated from few doses,[13]; CATDS: 1.1263723561624001E-2,868 nM
same,potency estimated from few doses,"[14]; compound concentrations: 100 nM and 1000 nM (sheet 'Samples'), CATDS: 9.4369633718921209E-3",1690 nM
NCC(NC(=O)c1cc(-c2cn[nH]c2)c(-c2ccnc3[nH]ccc23)s1)c1ccccc1.NCC(NC(=O)c1cc(-c2cn[nH]c2)c(-c2ccnc3[nH]ccc23)s1)c1ccccc1.O=C(O)C(F)(F)F.O=C(O)C(F)(F)F (centres unmarked) [GSK1325775A],potency estimated from few doses,"[3]; compound concentrations: 100 nM and 1000 nM (sheet 'Samples'), CATDS: 3.7153250837812998E-2",1020 nM
same,potency estimated from few doses,"[5]; compound concentrations: 100 nM and 1000 nM (sheet 'Samples'), CATDS: 4.2305109651231403E-2",719 nM
same,potency estimated from few doses,"[1]; compound concentrations: 100 nM and 1000 nM (sheet 'Samples'), CATDS: 3.8123557619569197E-2",949 nM
COc1ccc(Nc2nccc(-c3ccc(NC(=O)c4cc5cc(F)ccc5[nH]4)cc3)n2)cc1 [GSK1229496A],potency estimated from few doses,"[3]; compound concentrations: 100 nM and 1000 nM (sheet 'Samples'), CATDS: 0.38937877773487001",643 nM
CCN(CC)Cc1ccc(Nc2nccc(-c3cnn4ncccc34)n2)cc1 [GW780056X],potency estimated from few doses,"[16]; compound concentrations: 100 nM and 1000 nM (sheet 'Samples'), CATDS: 2.1304819470262599E-2",1070 nM
same,potency estimated from few doses,"[12]; compound concentrations: 100 nM and 1000 nM (sheet 'Samples'), CATDS: 1.8956003976459398E-2",1620 nM
CS(=O)(=O)Nc1cccc(-c2ccc3c(NC(=O)C4CC4)n[nH]c3c2)c1 [SB-742864],potency estimated from few doses,"[20]; compound concentrations: 100 nM and 1000 nM (sheet 'Samples'), CATDS: 0.40980617743007602",162 nM
COc1cc(Nc2nccc(-c3cnn4ncccc34)n2)cc(OC)c1 [GW801372X],potency estimated from few doses,"[18]; compound concentrations: 100 nM and 1000 nM (sheet 'Samples'), CATDS: 2.51875293793523E-2",553 nM
same,potency estimated from few doses,"[19]; compound concentrations: 100 nM and 1000 nM (sheet 'Samples'), CATDS: 1.8293530288082401E-2",1660 nM
same,potency estimated from few doses,"[20]; compound concentrations: 100 nM and 1000 nM (sheet 'Samples'), CATDS: 4.4256260948390198E-2",135 nM
CN(c1ccc(NC(=O)NCCN2CCOCC2)cc1)c1ccnc(Nc2ccc(CS(C)(=O)=O)cc2)n1.Cl [GW830365A],potency estimated from few doses,"[8]; compound concentrations: 100 nM and 1000 nM (sheet 'Samples'), CATDS: 8.1167400456920294E-2",384 nM
Cl.Cl.NC(CNC(=O)c1cc(Br)c(-c2ccnc3[nH]ccc23)s1)c1ccccc1.NC(CNC(=O)c1cc(Br)c(-c2ccnc3[nH]ccc23)s1)c1ccccc1 (centres unmarked) [GSK1322949A],potency estimated from few doses,"[16]; compound concentrations: 100 nM and 1000 nM (sheet 'Samples'), CATDS: 3.0654913086493301E-2",1150 nM
CC(C)Nc1cc(-c2ccc3c(N)n[nH]c3c2)nc(N)n1 [GSK2221681A],potency estimated from few doses,[3]; [21],803 nM
CS(=O)(=O)Nc1ccc(-c2ccnc3[nH]ccc23)cc1 [GSK993273A],potency estimated from few doses,[20]; [21],183 nM
CC(=O)N[C@@H](Cc1ccc(OP(=O)(O)O)cc1)C(=O)N[C@H]1CCC(=O)N2CCC[C@@H](C(=O)NCc3ccc(Cl)cc3)N2C1=O [RO0325308-000],potency estimated from few doses,[7]; [21],60.3 nM
same,potency estimated from few doses,[10]; [21],71.6 nM
same,potency estimated from few doses,[18]; [21],1530 nM
CCn1c(-c2nonc2N)nc2c(C#CC(C)(C)O)nc(O[C@@H](CN)c3ccccc3)cc21.O=C(O)C(F)(F)F [GSK1007102B],potency estimated from few doses,[5]; [21],21.1 nM
same,potency estimated from few doses,[15]; [21],173 nM
same,potency estimated from few doses,[12]; [21],1090 nM
same,potency estimated from few doses,[1]; [21],390 nM
same,potency estimated from few doses,[17]; [21],1410 nM
same,potency estimated from few doses,[2]; [21],1890 nM
COC(=O)c1cccc(NC(=O)NC2CCN(c3ccnc(Nc4cc(OC)c(OC)c(OC)c4)n3)C2)c1 (centres unmarked) [GSK1379767A],potency estimated from few doses,"[18]; compound concentrations: 100 nM and 1000 nM (sheet 'Samples'), CATDS: 0.12620401960154601",1050 nM
same,potency estimated from few doses,"[20]; compound concentrations: 100 nM and 1000 nM (sheet 'Samples'), CATDS: 0.49933192218353101",112 nM
